Hits are enriched below; roughly 6% of the tested compounds scored in any of these assays.
VDR inh: vitamin D3 receptor (human) inhibition | P11473 | VDR-SRC2-3 peptide fluorescence polarization, 2 h | Potency, µM, for the others: max response, negative = inhibition, usual class: inhibitors | 400,000 tested, 0.93% active | AID 504847; also: potency is read from the fitted curve at half-maximal effect; % is scaled to controls: 0 for no effect and ±100 for the full control effect
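Fluorescence polarization assay measuring small-molecule disruption of VDR binding to the coregulator peptide SRC2-3. Compounds were pin-transferred (23 nl) into the reagent mix and incubated 2 h at room temperature before reading.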
Tau ThT inhib: inhibitors of human tau fibril formation, thioflavin T binding | recombinant tau K18 P301L, heparin-induced fibrillization, ThT fluorescence | Potency, µM (series often up to 57.4 µM), inactives show at the highest dose activity, negative = inhibition, most hits filed as inhibitors | 270,000 tested, 2.1% active | AID 1460; also: potency is read from the fitted curve at half-maximal effect; % is scaled to controls: 0 for no effect and ±100 for the full control effect; nearly all actives have a fitted effect of over 55% in size
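In this qHTS, human K18 P301L tau is incubated with compound and heparin for 6 hr at 37 C, and Thioflavin T fluorescence then reports fibril load.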
Tau fibril FP: blocks human tau fibril formation measured by polarization; P10636; K18 P301L tau heparin fibrillization, Alexa594 FP, 6 h; Potency, µM (top dose mostly 57.7 µM), for inactives: at the top dose activity, negative = inhibition, usual class: inhibitors; 280,000 tested, 0.39% active; AID 1468; also: potency is read from the fitted curve at half-maximal effect; % is scaled to controls: 0 for no effect and ±100 for the full control effect; nearly all actives have a fitted effect of over 55% in size
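Steps: dispense K18 P301L tau (15 uM plus 0.24 uM Alexa 594 tracer, final) in pH 7 sodium acetate; add compound; add heparin (20 uM final); incubate 6 hr, 37 C; add ThT (30 uM final); after 1 hr ambient, read FP.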
Tau fluor cs: counter-screen for tau fibril formation inhibitors; tau K18 P301L Alexa594 fluorescence, heparin fibrillization; Potency, µM (highest dose often 57.7 µM), inactives show top-dose activity change, negative = decrease; 280,000 tested, 0.93% active; AID 1463; also: potency is read from the fitted curve at half-maximal effect; % is scaled to controls: 0 for no effect and ±100 for the full control effect; nearly all actives have a fitted effect of over 55% in size
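Human tau K18 P301L (15 uM unlabeled, 0.24 uM Alexa 594-labeled) in 100 mM sodium acetate pH 7 with 20 uM heparin, 6 hr at 37 C. ThT 30 uM added, 1 hr ambient; Alexa 594 FP and total fluorescence read at 555/632 nm.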
Sfp inh: blocks B. subtilis Sfp PPTase activity; Q9F4F7; Biochemical Sfp PPTase activity, qHTS; Potency, µM, inactives show largest response in the series, negative = inhibition, hits mostly inhibitors; 310,000 tested, 3.5% active; AID 1490;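 also: the enzyme is Sfp with the accession as filed and its product quenches rhodamine fluorescence; potency is read from the fitted curve at half-maximal effect; 0% = enzyme reaction without inhibitor and -100% = no enzyme wells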
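Sfp 15 nM + cpd, 15 min RT; start w/ rhodamine-CoA 5 uM, BHQ-2-YbbR 12.5 uM (final); 50 mM Hepes pH 7.6, 10 mM MgCl2, 0.01% NP-40, 0.01% BSA; read 525/598 nm at 0 and 30 min.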
PLK1 PBD block: PLK1 (human) polo-box domain binding inhibition | P53350 | Plk1 PBD binding of FITC phosphopeptide, fluorescence polarization | Potency, µM, for the others: max response, negative = inhibition, hits mostly inhibitors | 360,000 tested, 2.8% active; also: potency is read from the fitted curve at half-maximal effect; series mostly up to about 57 µM; % is scaled to controls: 0 for no effect and ±100 for the full control effect; nearly all actives have a fitted effect of over 65% in size
Target sequence (P53350 whole entry, looked up, the tested form may be a part): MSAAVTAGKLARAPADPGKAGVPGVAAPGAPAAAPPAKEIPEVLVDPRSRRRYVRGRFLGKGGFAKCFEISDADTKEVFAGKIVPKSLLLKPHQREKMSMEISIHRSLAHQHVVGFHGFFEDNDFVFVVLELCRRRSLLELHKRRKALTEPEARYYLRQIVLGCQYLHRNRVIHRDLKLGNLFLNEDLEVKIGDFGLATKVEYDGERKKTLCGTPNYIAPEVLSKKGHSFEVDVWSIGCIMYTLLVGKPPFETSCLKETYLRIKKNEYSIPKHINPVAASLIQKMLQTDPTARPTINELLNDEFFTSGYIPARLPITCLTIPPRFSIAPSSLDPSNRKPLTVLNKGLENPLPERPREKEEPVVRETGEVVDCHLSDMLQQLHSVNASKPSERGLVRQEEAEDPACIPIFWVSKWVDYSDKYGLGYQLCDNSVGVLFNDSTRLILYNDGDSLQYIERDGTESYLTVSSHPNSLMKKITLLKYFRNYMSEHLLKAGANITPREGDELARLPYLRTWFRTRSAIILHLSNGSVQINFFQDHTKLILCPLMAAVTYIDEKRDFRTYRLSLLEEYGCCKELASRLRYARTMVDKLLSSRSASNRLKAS
USP1-UAF1 confirm: blocks human USP1/UAF1 cleavage of Ub-Rhodamine | Ub-Rhodamine cleavage, fluorescence kinetic read | AID 540327 | Potency, µM (top dose mostly 114 µM), for inactives: top-dose activity change, negative = inhibition, hits mostly inhibitors | 50 tested, 50% active | shares compounds with VDR inh
VDR inh confirm: inhibits human vitamin D receptor, primary hit validation; shares compounds with VDR inh; VDR-coactivator inhibition assay, qHTS confirmation; Potency, µM, most hits filed as inhibitors; 840 tested, 89% active; AID 602199; also: potency is read from the fitted curve at half-maximal effect
VDR FP fluor: blocks human VDR-coactivator binding in fluorescein assay. 840 tested, 48% active. Potency, µM (highest dose often 57.1 µM), for the others: at the highest dose activity change, negative = inhibition, usual class: inhibitors. VDR-coactivator binding, fluorescein fluorescence polarization. shares compounds with VDR inh; also: potency is read from the fitted curve at half-maximal effect
VDR bla: confirmation of human vitamin D receptor inhibitors in reporter cells; shares compounds with VDR inh; VDR beta-lactamase reporter cells, FRET ratio; cells co-treated with VDR agonist LG190178; Potency, µM (top dose mostly 46.1 µM), inactives show at the highest dose activity change, negative = inhibition, most hits filed as inhibitors; 840 tested, 23% active; AID 602202; also: potency is read from the fitted curve at half-maximal effect; % is scaled to controls: 0 for no effect and ±100 for the full control effect
VDR viability: cell toxicity, VDR inhibitor hit counter-screen. shares compounds with VDR inh. cytotoxicity counter-screen, cell viability, qHTS. Potency, µM (top dose mostly 48.3 µM), without a hit: at the top dose activity change, negative = cytotoxicity, usual class: cytotoxic. 840 tested, 18% active. AID 602204;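 also: potency is read from the fitted curve at half-maximal effect; plate controls were DMSO for no effect and high-concentration cycloheximide for full effect; nearly all actives have a fitted effect of over 75% in size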
* marks the source's active call; other numbers are inactive results; ? = inconclusive; / = no result given; ! = repeats disagree; [ ] = dose if it differs, or a comment. Calls follow the shape of the dose curve; as a rule, active = well fitted curve in the direction sought with a large enough effect; inconclusive = small, poorly fitted or top-dose-only effect, or another doubt; inactive = no such curve, though single readings can be large; an effect the other way counts as inactive or inconclusive.

SMILES	VDR inh	Tau ThT inhib	Tau fibril FP	Tau fluor cs	Sfp inh	PLK1 PBD block	VDR inh confirm	VDR FP fluor	VDR bla	VDR viability	others
CC(=O)c1ccc(NC(=O)C2C3C=CC(O3)C2C(=O)O)cc1 (stereo not given)	14%	/	/	/	11%	5%	/	/	/	/
Cc1ccc(SCC(c2ccccc2)N2CCN(CCc3ccccc3)CCC2=O)cc1 (stereo not given)	-15%	/	/	/	-5%	/	/	/	/	/
Cn1cnc([N+](=O)[O-])c1S(=O)(=O)c1cccc(Cl)c1	45µM*	?	12%	-14%	-27%	?	?	25µM*	?	10µM*
CC(C)c1nnc(NC(=O)CCS(=O)(=O)c2nc(-c3cccs3)cc(C(F)(F)F)n2)s1	22µM*	-12%	-2%	4%	-20%	?	9.5*	?	?	?
CC1(OC(=O)C2CCCC2)C(=O)C=C2C=C(c3ccsc3)N(CCc3c[nH]c4ccccc34)C=C2C1=O (stereo not given)	?	4.5µM*!	?	0%[11.6 µM]	-13%	-19%	?	?	10%	34%
O=C(Nc1nnc(-c2ccccc2)s1)C1CCCN(C(=O)c2ccoc2)C1 (stereo not given)	45µM*	/	/	/	/	/	16*	8.9µM*	?	-3%
COc1cc([N+](=O)[O-])ccc1-c1ccc(/C=C2\C(=O)ON=C2c2ccccc2)o1	?	/	/	/	/	2.7µM*	2.5*	1.8µM*	?	?
S=C1SC2(CCCCCC2)NC2=C1CCCCC2	/	/	/	/	/	-5%	/	/	/	/
O=C(O)CSc1cc(NS(=O)(=O)c2ccc(Br)cc2)c2ccccc2c1O	16µM*	/	/	/	40µM*	4.7µM*	4.2*	18µM*	-28%	?
O=C(/C=C/[C@H]1O[C@@H](n2cnc3c(NC(=O)c4ccccc4)ncnc32)[C@H](O)[C@@H]1O)NCCc1ccc(F)cc1	/	/	/	/	/	0%	/	/	/	/
CCOc1ccccc1NC(=O)NCc1ccccc1F	1%	-1%	-6%	-5%	19%	-5%	/	/	/	/
CCOc1ccc(C(=O)CC(C(=O)O)N2CCCCC2)cc1 (stereo not given)	40µM*	/	/	/	/	?	24*	?	11%	-1%
O=C(NCc1ccc(F)cc1)c1cc2c(=O)n3ccccc3nc2s1	4%	-9%	-13%	-9%	/	/	/	/	/	/
O=C(CCS(=O)(=O)c1nc(-c2cccs2)cc(C(F)(F)F)n1)Nc1ccc(F)c(Cl)c1	22µM*	3%	?	-17%	/	/	3.2*	3.5µM*	?	?
C[C@H]1CN([C@@H](C)CO)C(=O)c2cc(Br)cnc2O[C@H]1CN(C)Cc1ccc(Oc2ccccc2)cc1	/	/	/	/	/	9%	/	/	/	/
COc1ccc(S(=O)(=O)Nc2cc(Sc3ncn[nH]3)c(O)cc2C)cc1	-5%	/	/	/	/	-17%	/	/	/	/

Source: PubChem BioAssay (National Center for Advancing Translational Sciences (NCATS))
